From PubChem BioAssay (NCATS)
Inconclusive results are not listed. A call without a number means that no potency is given here. Calls of active or inactive are those of the source. The call rests on the fitted dose curve; in most records, active means well fitted curve in the direction sought with a large enough effect; inconclusive means small, poorly fitted or top-dose-only effect, or another doubt; inactive means no such curve, though single readings can be large; an effect the other way counts as inactive or inconclusive.

What was measured:
[1] = test system: Zika virus NS2B-NS3 protease (linked construct); test: Primary screen NINDS Rhodamine qHTS for Zika virus inhibitors (AID 1347160); further: nearly all actives have a fitted effect of over 55% in size; further: potency means the concentration at half of the fitted maximal effect
Outline: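 Kinetic fluorescence (Ex 480 nm, Em 540 nm) over 15 min with 1.5 microM Rhodamine110 peptide and 25 nM linked protease.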

[2] = test system: Zika virus NS2B-NS3 protease (unlinked complex); test: Primary screen GU Rhodamine qHTS for Zika virus inhibitors: Unlinked NS2B-NS3 protease assay (AID 1347159); further: potency means the concentration at half of the fitted maximal effect; nearly all actives have a fitted effect of over 60% in size
Outline: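 A qHTS format was used, with compound concentrations ranging up to 114 microM. Each compound was preincubated with 25 nM NS2B-NS3 protease, and the substrate was then added at 1.5 microM. Curves were fitted with a 4-parameter Hill model.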

[3] = Confirmatory screen NINDS Rhodamine qHTS for Zika virus inhibitors (AID 1347161); further: potency means the concentration at half of the fitted maximal effect; nearly all actives have a fitted effect of over 60% in size
Outline: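 Enzyme (25 nM, linked NS2B-NS3) was preincubated 15 min with compound in 10 mM Tris-HCl pH 8.0, 0.01% Tween 20. Rhodamine110 substrate (1.5 microM) was then added and fluorescence read at start and after 15 min.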

[4] = test system: Zika virus NS2B-NS3 protease (linked construct); test: 384 well plate NINDS Rhodamine confirmatory qHTS for Zika virus inhibitors (AID 1347164);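 further: fluorescence from protease cleavage of Ac-LKRR-rhodamine 110 substrate; potency means the concentration at half of the fitted maximal effect; nearly all actives have a fitted effect of over 65% in size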
Outline: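 Fluorescence read at ex 485 nm/em 538 nm, 25 min after adding 10 microM Ac-LKRR-Rd substrate at room temperature in the dark; signal normalized to no-enzyme and no-inhibitor controls. Enzyme final 5, 30 or 60 nM; compounds, ~15 min preincubation.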

[5] = Vero cells viability qHTS for Zika virus inhibitors (AID 1347167)
Outline: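 Compounds were tested in concentration series on cells grown in DMEM containing 4% FBS. After 24 to 48 hours, cellular ATP was measured by luminescence with CellTiter Glo.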

**Q.** Which Potency [1] does the source give for `OC[C@H]1O[C@@H](O[C@H]2[C@H](OCCc3ccccc3)O[C@H](CO)[C@@H](O)[C@@H]2O)[C@H](O)[C@@H](O)[C@@H]1O` here?
**A.** Its Potency is “inactive”.

**Q.** For `CC1(C)CCCC2(C)C1CC(=O)C13CC(CCC12)C(O)(CO)C3` (stereo not given), which Potency [1] is on record?
**A.** The Potency was “inactive”.

**Q.** Which Potency [2] does the source give for `CC1(C)CC[C@]2(C(=O)O)CC[C@]3(C)C(=CCC4[C@@]5(C)C[C@@H](O)[C@H](O)C(C)(C)C5CC[C@]43C)C2C1` (stereo not given in full) here?
**A.** Its Potency is 14.1 µM (active).

**Q.** What about the Potency [1] of the same compound?
**A.** The Potency was 10 µM (active).

**Q.** And the Potency [3]?
**A.** Its Potency is 6.07 µM (active).

**Q.** And the Potency [4]?
**A.** The Potency was 6.31 µM (active).

**Q.** What about the outcome [5] of the same compound?
**A.** The outcome was “inactive”.

**Q.** For `CC(=O)O[C@H]1CC[C@@]2(C)C(CC[C@@H](C)[C@]23Cc2c(O)cc4c(c2O3)CN([C@@H](CCC(=O)O)C(=O)O)C4=O)C1(C)C` (stereo not given in full), which Potency [1] is on record?
**A.** The Potency was “inactive”.

**Q.** Which Potency [1] does the source give for `CC(=O)c1ccc2c(c1)C(O)C(C(C)(C)O)O2` (stereo not given) here?
**A.** The Potency was “inactive”.

**Q.** With `CC1=CC(=O)[C@]2(O[C@@H]3O[C@@H](C)[C@H](O)[C@@H](O)[C@H]3OC(=O)/C=C/c3ccccc3)C=CO[C@@H](O[C@@H]3O[C@H](CO)[C@@H](O)[C@H](O)[C@H]3O)[C@H]12` as the compound, how does the Potency [1] read?
**A.** Its Potency is “inactive”.
